# In PMC4552634, “A New Set of Chemical Starting Points with Plasmodium falciparum Transmission-Blocking Potential for Antimalarial Drug Discovery” (PLoS ONE, 2015):
# Hit rate of the full screen: of about 13,000 compounds, about 3,200 (25%) showed an effect of 50% or more. The list shows a part of the results.
# Test system: P. falciparum stage V gametocytes
# Parameters: BacTiter-Glo ATP luminescence viability of purified stage V gametocytes in 384-well plates, per cent inhibition versus DMSO
# Settings: 48 h, 5 µM; inhibitor
row,SMILES,% Inhibition
1,COC1CCC(C(=O)Nc2ccc(-c3cccc(-c4nc5ccc(C(F)(F)F)cc5[nH]4)c3)cc2)CC1 (stereo not shown) [TCMDC-136858],-5.175%
2,CS(=O)(=O)c1cccc(-c2cnc3[nH]cc(-c4cccc(CCN)c4)c3c2)c1 [TCMDC-136307],108.4%
3,COc1ccc(-c2cccc(NC(=O)c3ccc(F)cc3)c2)cc1CN1CCCN(C)CC1 [TCMDC-132607],5.891%
4,O=[N+]([O-])c1cccc(CNCC2CCN(Cc3ccc(C(F)(F)F)cc3)CC2)c1 [TCMDC-141209],21.63%
5,COc1ccc(NC(=O)c2ccc(OCCCCCCCOc3ccc(C(=O)Nc4ccc(OC)c(N5CCN(C)CC5)c4)cc3)cc2)cc1N1CCN(C)CC1 [TCMDC-139007],102%
6,O=C(/C=C/c1ccc(Cl)c(Cl)c1)N1CCC(CCCN2CCC(c3c[nH]c4ccccc34)CC2)CC1 [TCMDC-139795],25.74%
7,COc1cc(Nc2nccc(N3CCC(NC(=O)c4cccc(C#N)c4)C3)n2)cc(OC)c1OC (stereo not shown) [TCMDC-133620],1.02%
8,c1ccc(-c2cc(NCCCCNc3cc(-c4ccccc4)nc4ccccc34)c3ccccc3n2)cc1 [TCMDC-137738],98.03%
9,O=C(Nc1ccc(-c2ccccc2)cc1)Nc1cccc(Cn2ncc(N3CCCNCC3)c(Cl)c2=O)c1 [TCMDC-141923],12.88%
10,O=C(Nc1cccc(-c2cccc(-c3nc4ccc(C(F)(F)F)cc4[nH]3)c2)c1)c1ccncc1 [TCMDC-136963],-4.28%
11,CCCCc1ccc(S(=O)(=O)Nc2ccc3c(c2)CCN(Cc2c[nH]c4cnccc24)CC3)cc1 [TCMDC-136797],-5.765%
12,CS(=O)(=O)c1ccc(CCNCc2ccc(-c3ccc(CN(C(=O)C4CC(=O)c5ccccc54)C4Cc5ccccc5C4)cc3)nc2)cc1 (stereo not shown) [TCMDC-141509],97.27%
13,COC(=O)c1ccc(CCCNCC(O)c2cccc(C(F)(F)F)c2)cc1 (stereo not shown) [TCMDC-131462],1.956%
14,COc1ccccc1/C=C/C(=O)N(C)C1CCN(CCCCCNC(=O)/C=C/c2ccc(Cl)c(Cl)c2)C1 (stereo not drawn) [TCMDC-139996],13.3%
15,COc1ccc(CNC2Cc3ccccc3C2)cc1-c1ccc(S(=O)(=O)NCCN2CCCC2)s1 [TCMDC-132258],106.2%
16,COc1ccc(CN2CCN(CCOC(c3ccc(F)cc3)c3ccc(F)cc3)CC2)c(O)c1 [TCMDC-135694],24.37%
17,c1ccc(-c2csc(Nc3nc4cc5c(cc4s3)OCO5)n2)nc1 [TCMDC-124550],41.05%
18,CN=C(N)c1ccc(NC(=O)C=Cc2ccc(C(=O)Nc3ccc(C(N)=NC)cc3)cc2)cc1 [TCMDC-137193],77.71%
19,CCN(CC)CCN(Cc1ccc(-c2ccc(C(F)(F)F)cc2)cc1)C(=O)Cn1c(CCc2cccc(F)c2F)nc(=O)c2ccccc21 [TCMDC-140922],60.98%
